Our source for the Potency and activity change, negative = inhibition values is PubChem BioAssay (NCATS).

Results filed as inconclusive are left out. A number with no mark means an inactive call. The source made the active and inactive calls. Calls follow the shape of the dose curve; as a rule, active = well fitted curve in the direction sought with a large enough effect; inconclusive = small, poorly fitted or top-dose-only effect, or another doubt; inactive = no such curve, though single readings can be large; an effect the other way counts as inactive or inconclusive.

The target of assay [1] is Dual specificity protein kinase CLK4 (Homo sapiens) (UniProt Q9HAZ1). Nature of the assay: qHTS Assay for Inhibitors of CDC-like Kinase 4 (Kinase-Glo Assay) (AID 1770). Also: nearly all actives have a fitted effect of over 65% in size. The conditions noted are these: recombinant Clk4, Kinase-Glo ATP depletion luminescence; series mostly up to 66.7 µM. The method in brief:
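Substrate mix (RS peptide 100 uM, ATP 1 uM) dispensed, compound pinned in, then Clk4 added to 25 nM final. Incubated 4.5 h at RT; Kinase-Glo reagent added, luminescence read after 5 min.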
Background: Quantitative high-throughput screening tests each substance at several concentrations.

For assay [2], the target named is Cytochrome P450 2D6 (Homo sapiens) (UniProt P10635). Nature of the assay: qHTS Assay for Inhibitors and Substrates of Cytochrome P450 2D6 (AID 891). Also: nearly all actives have a fitted effect of over 60% in size. The conditions noted are these: recombinant CYP2D6, luciferin-ME EGE luminescence; series mostly up to 57.1 µM. The method in brief:
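Human CYP2D6 (5 nM) with 30 uM Luciferin-ME EGE (at Km) in 100 mM KPO4, compound preincubated 10 min, then NADPH regeneration system for 60 min at room temperature. Luciferin read by luminescence; normalized to 1.43 uM quinidine.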

The target of assay [3] is Cytochrome P450 2C9 (Homo sapiens) (UniProt P11712). As to the kind of experiment: qHTS Assay for Inhibitors and Substrates of Cytochrome P450 2C9 (AID 883). Also: nearly all actives have a fitted effect of over 60% in size. As to activity change, negative = inhibition: % is scaled to controls: 0 for no effect and ±100 for the full control effect. The conditions noted are these: recombinant CYP2C9, luciferin-H luminescence, 60 min; series mostly up to 57.1 µM. A digest of the protocol:
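Inhibition of CYP2C9 is scored as loss of luminescence, with 57uM sulphaphenazole defining 100% inhibition. Substrate Luciferin-H is used at 100uM, equal to its KM; enzyme at 10nM in 25mM KPO4, 60 min at 37C with NADPH regeneration.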
Potency is read from the fitted curve at half-maximal effect.

Chain of Dual specificity protein kinase CLK4 (Homo sapiens) (Q9HAZ1 whole entry, looked up): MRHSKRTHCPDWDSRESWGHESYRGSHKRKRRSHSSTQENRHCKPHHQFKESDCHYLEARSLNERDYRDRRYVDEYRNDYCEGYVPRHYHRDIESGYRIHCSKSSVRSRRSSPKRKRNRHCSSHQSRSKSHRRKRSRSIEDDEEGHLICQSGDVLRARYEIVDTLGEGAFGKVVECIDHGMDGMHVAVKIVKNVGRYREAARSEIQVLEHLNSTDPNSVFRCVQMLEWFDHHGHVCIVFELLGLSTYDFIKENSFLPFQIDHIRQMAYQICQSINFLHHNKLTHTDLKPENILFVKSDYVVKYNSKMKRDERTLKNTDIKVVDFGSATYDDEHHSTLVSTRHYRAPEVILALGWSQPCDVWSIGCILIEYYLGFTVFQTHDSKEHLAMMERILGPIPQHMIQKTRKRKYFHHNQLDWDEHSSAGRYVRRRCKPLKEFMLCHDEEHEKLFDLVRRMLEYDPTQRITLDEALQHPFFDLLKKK
Chain of Cytochrome P450 2C9 (Homo sapiens) (P11712 whole entry, looked up): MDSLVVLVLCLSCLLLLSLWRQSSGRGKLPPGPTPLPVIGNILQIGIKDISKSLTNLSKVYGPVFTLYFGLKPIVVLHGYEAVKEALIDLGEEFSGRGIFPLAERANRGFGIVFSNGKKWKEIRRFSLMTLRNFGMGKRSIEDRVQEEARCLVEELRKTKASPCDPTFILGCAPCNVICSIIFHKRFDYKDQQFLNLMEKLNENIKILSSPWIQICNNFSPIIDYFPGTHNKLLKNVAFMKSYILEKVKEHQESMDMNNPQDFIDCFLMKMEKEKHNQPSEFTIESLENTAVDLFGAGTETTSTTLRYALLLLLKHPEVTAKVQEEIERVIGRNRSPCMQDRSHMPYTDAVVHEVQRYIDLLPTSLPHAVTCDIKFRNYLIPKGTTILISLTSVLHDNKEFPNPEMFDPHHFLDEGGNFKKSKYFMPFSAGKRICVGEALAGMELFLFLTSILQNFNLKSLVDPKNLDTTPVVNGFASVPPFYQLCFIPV
Chain of Cytochrome P450 2D6 (Homo sapiens) (P10635 whole entry, looked up): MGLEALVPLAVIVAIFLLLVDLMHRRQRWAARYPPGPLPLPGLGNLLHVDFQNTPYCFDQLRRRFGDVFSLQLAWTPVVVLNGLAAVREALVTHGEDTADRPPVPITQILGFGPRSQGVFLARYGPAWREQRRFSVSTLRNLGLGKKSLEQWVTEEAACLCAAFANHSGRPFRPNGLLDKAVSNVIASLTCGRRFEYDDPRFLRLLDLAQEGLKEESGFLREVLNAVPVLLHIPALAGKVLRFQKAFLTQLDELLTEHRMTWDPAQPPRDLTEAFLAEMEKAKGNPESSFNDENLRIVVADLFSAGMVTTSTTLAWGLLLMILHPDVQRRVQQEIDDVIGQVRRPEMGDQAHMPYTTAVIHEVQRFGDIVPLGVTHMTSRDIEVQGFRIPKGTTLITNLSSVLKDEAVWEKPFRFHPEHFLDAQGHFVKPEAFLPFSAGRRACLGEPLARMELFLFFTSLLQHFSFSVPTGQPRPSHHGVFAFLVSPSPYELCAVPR

`COc1cccc(Nc2ncc3nc(C)c(=O)n(Cc4cccs4)c3n2)c1`: the Potency result in assay [1] was “inactive”. In the case of `CN(C)C(=O)c1ccc(-c2cncnc2N2CCNCC2)cc1`, the Potency in assay [2] was 7.94 µM (active). On to `CS(=O)(=O)Nc1cccc(-c2ccc3ncnc(NC4CC4)c3c2)c1`, for which, in assay [1], the Potency is 6.31 µM (active).

Consider `Cc1cnc(CNc2ncncc2-c2cccc(C#N)c2)cn1`, for which the Potency in assay [1] is 28.2 µM (active). As to `CN1CCN(c2ncncc2-c2ccc(C(=O)N(C)C)cc2)CC1`, in assay [2], the Potency is 0.251 µM (active).

As to `COc1ccc(CNc2ncncc2-c2cccnc2)c(OC)c1`, in assay [3], the activity change, negative = inhibition is 26.1% [at 2.29 µM]. As to `O=c1c(-c2ccc(Cl)cc2)nc2cnc(N3CCOCC3)nc2n1-c1ccccc1`, in assay [3], the Potency entry was “inactive”. With `COc1ccccc1-c1cc(NCc2ccccc2)ncn1`, the activity change, negative = inhibition in assay [3] is 35.7% [at 2.29 µM]. Same read-out and setting: the result for `Cc1noc(C)c1-c1cc(NCc2cccnc2)ncn1` reads 9.31% [at 2.29 µM]. On to `CN(C)C(=O)c1ccc(-c2nc(NC3CCNCC3)c3ccccc3n2)cc1`, for which the activity change, negative = inhibition in assay [3] was 46.2% [at 2.29 µM]. Turning to `Cn1cc(-c2nc3cnc(N4CCNCC4)nc3n(C)c2=O)c2ccccc21`, the Potency in assay [3] was 7.94 µM (active). For the compound `COCCNc1ccnc(-c2ccccc2C(F)(F)F)n1`, the activity change, negative = inhibition in assay [3] is 34.3% [at 2.29 µM].

For the compound `CS(=O)(=O)Nc1cccc(-c2cncnc2NCc2cccs2)c1`, the Potency in assay [3] was 0.126 µM (active). Same read-out and setting: the result for `CCNc1ncc2nc(C)c(=O)n(-c3ccc(OC)cc3)c2n1` reads “inactive”.

In the case of `CN(C)Cc1ccccc1-c1cc(NC2CC2)ncn1`, the activity change, negative = inhibition in assay [3] is 5.15% [at 2.29 µM].

Turning to `CN(C)C(=O)c1ccc(-c2cncnc2NCCc2cnc[nH]2)cc1`, the Potency in assay [2] was 0.794 µM (active).

`CNc1ccnc(-c2c(C)noc2C)n1`: the activity change, negative = inhibition in assay [3] was 41% [at 2.29 µM]. Turning to `O=c1c(-c2cc(F)cc(F)c2)nc2cnc(N3CCNCC3)nc2n1C1CC1`, the Potency in assay [3] is 0.158 µM (active). With `CN(C)c1ccnc(-c2cccc(NS(C)(=O)=O)c2)n1`, the activity change, negative = inhibition in assay [3] is 2.49% [at 2.29 µM]. Still for that read-out and setting: the result for `Cc1noc(C)c1-c1nccc(-n2ccnc2)n1` reads 16.1% [at 2.29 µM]. Regarding `CNc1ccnc(-c2ccccc2CN(C)C)n1`, the Potency in assay [2] was 0.0398 µM (active). Still for that read-out and setting: as for `COc1cccc(-c2nccc(-n3ccnc3)n2)c1`, the figure is 7.94 µM (active). As for `O=c1c(-c2ccc(F)cc2)nc2cnc(N3CCOCC3)nc2n1C[C@H]1CCCO1`, the Potency entry in assay [3] was “inactive”. Consider `Clc1ccccc1-c1nccc(-n2ccnc2)n1`, for which the Potency in assay [2] is 7.94 µM (active).
